The list is not random: actives were taken first. Their share in the collection is about 10%.
Six1-Eya2 blk = inhibitors of human Six1/Eya2 interaction; AlphaScreen GST-Six1/His-Eya2 binding, biochemical; hits give low values; activity change, % (test concentration not listed); actives 0.56% (n = 360,000); in the data active = activity change below about -65%; inconclusive = mostly about -30% to -63%; note: % is set by controls: 0 for no effect and ±100 for the full control effect
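Compounds are tested against tagged Six1 and Eya2 proteins bridged by glutathione donor and nickel acceptor beads; after a one-hour incubation at 37 °C without light, AlphaScreen emission is recorded.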
HP1b binding inh = blocks HP1-beta chromodomain binding to methylated histone tails; AlphaScreen HP1-beta / biotin-H3K9me3 peptide binding; Potency, µM (highest dose often 114 µM), without a hit: at the highest dose activity change, negative = inhibition, most hits filed as inhibitors; actives 0.56% (n = 390,000); note: potency is the fitted concentration of half-maximal effect; nearly all actives have a fitted effect of over 70% in size
Target sequence (P83916 whole entry, looked up): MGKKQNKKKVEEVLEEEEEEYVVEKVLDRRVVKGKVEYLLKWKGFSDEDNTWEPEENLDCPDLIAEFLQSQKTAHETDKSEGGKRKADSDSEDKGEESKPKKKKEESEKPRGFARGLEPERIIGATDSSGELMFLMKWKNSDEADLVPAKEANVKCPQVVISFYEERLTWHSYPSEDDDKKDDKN
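HP1-beta protein (50 nM final) preincubated 30 min at room temperature with biotinylated H3(1-18)K9me3 peptide (50 nM) in PBS pH 7.4, 0.01% Tween-20, then compound added for 30 min. AlphaScreen streptavidin donor/nickel chelate acceptor beads (10 ug/mL final), 30 min dark, luminescence read.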
JMJD2A Tudor = blocks the human JMJD2A Tudor domain | O75164 | AlphaScreen JMJD2A-Tudor / H3K4me3 peptide binding | Potency, µM (doses to about 114 µM), without a hit: at the highest dose activity change, negative = inhibition, hits mostly inhibitors | actives 4.4% (n = 390,000); note: potency is the fitted concentration of half-maximal effect; % is set by controls: 0 for no effect and ±100 for the full control effect; nearly all actives have a fitted effect of over 50% in size
BAZ2B inh = BAZ2B (human) inhibition. Q9UIF8. AlphaScreen BAZ2B-H3K14Ac peptide displacement. Potency, µM (titrated, usually from 114 µM), for the others: at the highest dose activity change, negative = inhibition, usual class: inhibitors. actives 4.4% (n = 360,000); note: potency is the fitted concentration of half-maximal effect; % is set by controls: 0 for no effect and ±100 for the full control effect; nearly all actives have a fitted effect of over 60% in size
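AlphaScreen displacement: compounds (up to 110uM) incubated 30 min at room temperature with a preformed 50 nM BAZ2B/50 nM biotinylated H3K14Ac peptide complex in PBS pH 7.4 with Tween-20. Donor and acceptor beads at 10 ug/mL final added, 20 min light-protected before reading.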
CtBP-E1A blk = inhibitors of CtBP/E1A interaction | AlphaScreen GST-E1A/His-CtBP binding, 1536-well; hits give low values | AID 651724 | activity change, % (test concentration not listed) | actives 0.49% (n = 340,000); in the data active = activity change below about -65%; inconclusive = mostly about -30% to -63%; note: % is set by controls: 0 for no effect and ±100 for the full control effect
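Protein mix (5X: 125 nM each GST-E1A, His-CtBP) was incubated with pinned compound 2 h at 37 deg C in dark, in 50 mM Tris pH 8.0 buffer with 300 mM NaCl. Glutathione donor and nickel acceptor beads followed; AlphaScreen signal read after 1 h.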
G9a block = G9a (human) methyltransferase inhibition; Q96KQ7; G9a H3K9 monomethylation, AlphaScreen, 2 h; Potency, µM (series often up to 102 µM), inactives show top-dose activity, negative = inhibition, hits mostly inhibitors; actives 8.8% (n = 350,000); note: potency is the fitted concentration of half-maximal effect; % is set by controls: 0 for no effect and ±100 for the full control effect; nearly all actives have a fitted effect of over 75% in size
Target sequence (Q96KQ7 913-1193 limits assumed): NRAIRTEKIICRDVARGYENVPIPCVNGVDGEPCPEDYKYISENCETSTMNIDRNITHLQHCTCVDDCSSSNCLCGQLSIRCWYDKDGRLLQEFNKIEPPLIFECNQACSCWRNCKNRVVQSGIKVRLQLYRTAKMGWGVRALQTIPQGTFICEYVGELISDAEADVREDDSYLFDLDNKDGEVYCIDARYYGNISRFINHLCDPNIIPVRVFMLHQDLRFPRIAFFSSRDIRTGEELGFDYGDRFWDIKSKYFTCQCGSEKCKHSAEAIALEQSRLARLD
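G9a (20 nM) preincubated 15 min RT with compounds, then 500 nM biotinylated H3K9 peptide and 20 uM SAM added; 2 h RT reaction. Monomethyl-H3K9 product detected by AlphaScreen with anti-H3K9me1 antibody, streptavidin donor and anti-rabbit IgG acceptor beads.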
The depositor's hits bear a star; ? = inconclusive; . = no result given; ! = not confirmed by another sample; [ ] = dose if it differs, or a comment. Unless noted, calls come from the whole dose curve; as a rule, active = well fitted inhibition curve with a large enough effect; inconclusive = small, poorly fitted or top-dose-only effect; inactive = no such curve, though single readings can be large or run the other way.

SMILES | Six1-Eya2 blk | HP1b binding inh | JMJD2A Tudor | BAZ2B inh | CtBP-E1A blk | G9a block
COc1ccc(NS(=O)(=O)c2cccc(C(=O)NNC(=O)CNC(=O)c3ccc(C)cc3)c2)cc1 | -10 | 46% | -18% | 1% | 0 | 2%[0.501 µM]
Cc1nn(CCc2n[nH]c(=S)n2-c2ccc(F)cc2)c(C)c1[N+](=O)[O-] | 0 | 13% | 18µM* | 5% | 3 | 2.2µM*
CC(=O)[C@@H]1[C@@H]2C(=O)N(c3ccccc3F)C(=O)[C@@H]2[C@H]2c3ccccc3C=NN12 | -21 | 36% | -11% | -2% | -28 | 50µM*
COc1ccc(NCc2ccc([N+](=O)[O-])s2)cc1 | -4 | ? | 56µM* | 50µM* | -12 | 7.9µM*
Nc1cc([N+](=O)[O-])ccc1Nc1ccc(O)cc1 | ? | ? | 56µM* | 32µM* | . | 10µM*
COc1ccc(C2Nc3ccccc3C(=O)N2Cc2cccnc2)cc1COc1ccc(NC(C)=O)cc1 (stereo not given) | . | . | 56µM* | . | . | .
O=C(COc1ccc(F)cc1)NCc1ccc2c(c1)CCN2C(=O)c1ccc(F)cc1 | . | 12% | -8% | -5% | . | 2%[59 µM]
Cc1ccc(-c2nn(-c3ccc(F)cc3F)c3c2cnc2ccc(F)cc23)cc1 | . | 27% | 2% | -2% | . | 0%[12.7 µM]
Cc1onc(-c2ccccc2Cl)c1C(=O)Oc1cc(N)n(S(=O)(=O)c2ccc(F)cc2)n1 | -81* | 18% | -13% | -2% | ? | -34%
CCOC(=O)N1CCN(S(=O)(=O)c2ccc(C(=O)Nc3nc4ccccc4s3)cc2)CC1 | 5 | 22% | -14% | 5% | -4 | 50µM*
CN(C)S(=O)(=O)c1ccc(C(=O)Nc2nnc(-c3ccco3)o2)cc1 | -6 | 11% | 89µM* | 79µM* | -14 | -4%
CCOC(=O)c1ccc(N/C=C\C(=O)c2cccc(OC)c2)cc1 | 6 | 28% | -9% | -5% | 4 | ?
COc1cc(C2NC(=O)C(C#N)=C(Nc3cccc(C)c3)S2)ccc1O (stereo not given) | 0 | 17% | -10% | -29% | . | 45µM*
N#CC1=C2SCC(O)(c3ccccc3)N2C(=O)CC1c1cccs1 (stereo not given) | -22 | -5% | -29% | ? | -4 | 50µM*
Cc1nc(C)c(C(=O)NNS(=O)(=O)c2ccc3ccccc3c2)s1 | 10 | 17% | 25µM* | -17% | 21 | ?
COC(=O)CN1C(=O)N/C(=C/c2ccc(C)o2)C1=O | 14 | -16% | -29% | 2% | 8 | 25µM*
O=C(C1CCCC1)N1CCCC(Nc2ccc(F)cc2)C1 (stereo not given) | 1 | 22% | -11% | -22% | 4 | ?
Cc1ccc(NC(=S)c2nc3ccccc3s2)cc1 | -6 | ? | ? | 8.9µM* | ? | 22µM*
Cc1ccc(S(=O)(=O)N2CCN(S(=O)(=O)c3ccc4c(c3)OCCCO4)CC2)cc1 | . | 12%[57 µM] | -26%[57.1 µM] | . | . | .
COc1ccccc1N1CCN(CCCCNS(=O)(=O)c2cccc3c(N(C)C)cccc23)CC1 | . | . | . | . | . | 27µM*
O=C(NC(=S)Nc1ccccc1N1CCCCC1)c1ccccc1 | -2 | -24% | ? | ? | . | 32µM*
O=C(N/N=C/C=C/c1ccco1)c1cccc([N+](=O)[O-])c1 | -9 | 36% | -17% | -8% | -12 | ?
CC1=NN(c2ccccc2)C(=O)C1N=Nc1ccc(N)cc1 (stereo not given) | -71* | ? | ? | 13µM* | ? | ?
O=C(NCC(c1ccc(F)cc1)N1CCOCC1)c1ccc([N+](=O)[O-])o1 (stereo not given) | 2 | 31% | -1% | . | 1 | .
Cn1nnnc1NCc1ccc(Cl)cc1 | 8 | 34% | -7% | -17% | 6 | 19%[59 µM]
CCOC(=O)C(Sc1cc(C)nc(N)n1)C(C)=O (stereo not given) | 15 | 3% | 56µM* | -1% | 25 | 18µM*
O=C1Nc2ccccc2C12OCC(COc1ccc(Cl)cc1)O2 (stereo not given) | -3 | -18% | 79µM* | 10% | -1 | -7%[12.7 µM]

Assay outcomes deposited in PubChem BioAssay by National Center for Advancing Translational Sciences (NCATS).
